Here are results for 40 molecules from PubChem BioAssay (Tox21).

Records with an inconclusive call do not appear. The source made the active and inactive calls. Calls come from the whole dose curve; as a rule, active = well fitted cell-killing curve with a large enough effect in the repeat runs; inconclusive = weak or mixed curves, or effect the other way; inactive = flat fitted curve, though single readings scatter.

This test in a line: qHTS assay to identify small molecule antagonists of the retinoid acid receptor (RAR) signaling pathway - cell viability counter screen (AID 1159551). Note: nearly all actives have a fitted effect of over 35% in size. To be noted: C3RL4 cells viability, ATP luminescence (CellTiter-Glo), 6 h; series mostly up to 92.4 µM. An excerpt:
U.S. Tox21 Program National Center for Advancing Translational Sciences [NCATS] NIH Chemical Genomics Center [NCGC] U.S. Environmental Protection Agency [EPA] National Institutes of Environmental Health Sciences [NIEHS] National Toxicology Program [NTP] U.S. Food and Drug Administration [FDA] Tox21 Assay Overview: All-trans Retinoic acid (atRA) is the potent natural metabolite of retinol and plays an important role in normal embryonic development and maintenance of cellular phenotype in adult animals. atRA is the activating ligand for the retinoic acid receptors (RARs) which form heterodimers with retinoid X receptors (RXRs) on the retinoic acid response element (RARE). Through activation of the RAR/RXRs nuclear receptors, atRA regulates the transcription of a large number of protein-coding genes and regulatory RNAs. Intracellular levels of atRA are controlled by the retinol signaling pathway (RSP) that regulates the biosynthesis and catabolism of atRA to maintain physiological levels. Chemicals that interfere with the RSP can cause abnormal intracellular levels of atRA and therefore are potential developmental toxicants. To assess compounds for the potential adverse effect on embryonic development through interfering with retinol signaling, a cell-based RARE luciferase reporter gene assay was used. C3RL4 cell line (OARSA/CFSAN/FDA, Laurel, MD) was used to screen Tox21 10K compound library for identifying inhibitors of the RSP. Also cytotoxicity was assessed by determining the viability of cells based on the quantitation of ATP.
Tox21 Assay Protocol Summary: C3RL4 cells were seeded at 1,000/well in 4 uL of assay medium into white solid 1,536-well tissue culture plates (Greiner Bio-One North America Inc. Monroe, NC) using a Multidrop Combi (Thermo Scientific, Waltham, MA) dispenser. After incubation at 37 C and 5% CO2 for an overnight, 23 nL of compounds dissolved in DMSO, positive control or DMSO only were transferred by a Pintool station (Kalypsys, San Diego, CA). One ul of 1 uM (final concentration) of Retinol was added right after the compound addition by using a Flying Reagent Dispenser (FRD) (Aurora Discovery, San Diego, CA). After 6 hr incubation at 37 C and 5% CO2, 5 uL of CellTiter-Glo reagent (Promega Corporation, Madison, WI) was added to each assay plate using an FRD. Luminescence was quantified on a ViewLux plate reader (PerkinElmer, Waltham, MA) after 30 min incubation at room temperature.
Background: qHTS replaces the single test concentration by a dilution series.
For the molecule `CC(C)(C)[C@@H](O)[C@@H](Cc1ccc(Cl)cc1)n1cncn1`, the outcome was inactive.

For `N[C@@H](Cc1cc(I)c(Oc2cc(I)c(O)c(I)c2)c(I)c1)C(=O)O`, the outcome was inactive.

Turning to `Cc1cccnc1`, the molecule was called inactive.

On to `Cc1occc(=O)c1O`, for which the call was inactive.

`CC(C)CC(=O)CC(C)C`: the molecule was classed as inactive.

With `O=c1[nH]c(=O)n([C@H]2CCCO2)cc1F`, the molecule was classed as inactive.

`CCCC(C)=O`: the molecule was called inactive.

In the case of `Nc1cc([N+](=O)[O-])ccc1O`, the molecule was classed as inactive.

With `COc1cc(Cc2cnc(N)nc2N)cc(OC)c1OC`, the outcome was inactive.

Consider `Cc1cnc(C(=O)NCCc2ccc(S(=O)(=O)NC(=O)NC3CCCCC3)cc2)cn1`, for which the result was inactive.

As for `CCCCN(CCCC)CCCC`, the molecule was called inactive.

Turning to `CCCCC(CC)COC(=O)CCCCC(=O)OCC(CC)CCCC` (stereo not given), the outcome was inactive.

For the molecule `CCCCCCCCCC`, the result was inactive.

For the molecule `CCOC(=O)NNc1nncc2ccccc12`, the result was inactive.

As to `C#CCN(C)Cc1ccccc1`, the molecule was called inactive.

As for `Nc1ccccc1[N+](=O)[O-]`, the molecule was called inactive.

For `CCCSc1ccc2nc(NC(=O)OC)[nH]c2c1`, the call was inactive.

In the case of `CCCCCCCCCCCCc1ccccc1`, the call was inactive.

As to `OCCOCCN1CCN(C2=Nc3ccccc3Sc3ccccc32)CC1`, the result was inactive.

As to `CCCCCC(N)=O`, the molecule was classed as inactive.

Take `OCc1cccnc1`: the call was inactive.

In the case of `COc1ccc(Nc2ccccc2)c(C)c1`, the molecule was called inactive.

On to `C[C@H]1C[C@@H]2[C@H]([C@@H](O)C[C@@]3(C)[C@H]2CC[C@]3(O)C(=O)CO)[C@@]2(C)C=CC(=O)C=C12`, for which the molecule was classed as inactive.

Consider `O=C=NCCCCCCN=C=O`, for which the call was inactive.

Take `CCCCC(CC)COC(=O)C(C#N)=C(c1ccccc1)c1ccccc1` (stereo not given): the call was inactive.

For the molecule `CC1=C(C)S(=O)(=O)CCS1(=O)=O`, the call was inactive.

As to `Cc1cc(C)c(C)cc1C`, the result was inactive.

Regarding `C[Si](O[Si](C)(C)C)O[Si](C)(C)C`, the molecule was classed as inactive.

For `C=C(C)C(=O)O[C@H]1C[C@@H]2CC[C@@]1(C)C2(C)C`, the molecule was classed as inactive.

On to `O=C(O)c1cc(O)c(O)c(O)c1`, for which the result was inactive.

With `CCCCCCCCCCCCS`, the molecule was classed as inactive.

With `CCCCCC1=CCCC1=O`, the molecule was classed as inactive.

In the case of `CC(C)c1ccc(S(=O)(=O)O)cc1`, the molecule was called inactive.

Consider `CC[C@H](C)C(=O)O[C@H]1C[C@@H](C)C=C2C=C[C@H](C)[C@H](CC[C@@H]3C[C@@H](O)CC(=O)O3)[C@H]21`, for which the call was inactive.

Regarding `CCCCCCCCCCCCCCCO`, the molecule was called inactive.

For `C#C[C@]1(O)CC[C@H]2[C@@H]3CCC4=CC(=O)CC[C@@H]4[C@H]3CC[C@@]21C`, the molecule was classed as inactive.

`O=C(O)CCCCCCCCCCC(=O)O`: the outcome was inactive.

With `O=C(O)c1ccc2c(c1)C(=O)OC2=O`, the result was inactive.

Take `c1ccc2scnc2c1`: the outcome was inactive.

As to `CCCCCOC(C)=O`, the molecule was called inactive.
